Among the data in paper PMC10668032, “Altered binding affinity of SIX1-Q177R correlates with enhanced WNT5A and WNT pathway effector expression in Wilms tumor” are binding signal values, retold here.

The full ranking holds about 33,000 sequences; the median of “e-score” is about -0.053, and the highest 2% start at about 0.38. The full list was thinned out, with the highest values kept by preference.

The test has as its target T1, SIX1 homeodomain (reference allele) (human, UniProt Q15475 108-198).
T1 sequence: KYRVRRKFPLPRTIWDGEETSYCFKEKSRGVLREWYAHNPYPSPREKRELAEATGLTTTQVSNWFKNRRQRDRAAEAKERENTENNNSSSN
The test is described as follows: universal protein binding microarray; Universal all-10-mer PBM (8x60K, AMADID 030236), 300 nM GST-tagged protein, Alexa Fluor 488 anti-GST; buffer, salt, pH and temperature not stated (as in Berger); high values mean tight binding. As to conditions: protein: ivt; tags: N-terminal GST; dsDNA, one strand shown. A digest of the protocol: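 Homeodomains carrying a GST tag were produced by in vitro transcription/translation, then quantified by anti-GST western blot against a recombinant GST standard curve. Duplicate applications at 300 nM final concentration were made to universal 'all 10-mer' protein binding microarrays in 8×60K format. The Universal PBM Analysis Suite was used to express binding as 8-mer E-scores.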
With GATCTCGA, the binding signal came to 0.221 ± 0.00099 E-score. With TATACTCA the figure was 0.192 ± 0.0629 E-score; with CATGAAAG, 0.157 ± 0.0184 E-score; with GATCGTGC, 0.276 ± 0.0195 E-score. With ATCGGACA the figure was 0.237 ± 0.0182 E-score. Take GGATACGA: the binding signal amounted to 0.36 ± 0.00395 E-score. Regarding ACCATACC, the binding signal worked out at 0.154 ± 0.0389 E-score.

As to CGATATAA, the binding signal amounted to 0.243 ± 0.0501 E-score. ATGAAACC: the binding signal is 0.242 ± 0.0415 E-score. With ACAATATC the figure was 0.309 ± 0.0486 E-score; with CCTATTGA, 0.187 ± 0.0453 E-score.

For ATACCGGA, the binding signal was found to be 0.381 ± 0.0112 E-score.

Turning to CGATAGGC, the binding signal stood at 0.175 ± 0.0335 E-score. The figure for AAAATACC is 0.181 ± 0.0716 E-score.

On to GCTAGATA, for which the binding signal was 0.255 ± 0.0399 E-score. In the case of CTATCCCC, the binding signal worked out at 0.321 ± 0.0256 E-score.

For ACTATATC, the binding signal is 0.367 ± 0.0339 E-score. With AGTACGAT the figure was 0.248 ± 0.0454 E-score. With ATGATCCA the figure was 0.391 ± 0.0192 E-score; with AATATATC, 0.343 ± 0.0593 E-score; with GGTATGAA, 0.224 ± 0.00641 E-score. The figure for CCTATAGA is 0.157 ± 0.037 E-score; for AGGGATTG it is 0.203 ± 0.0478 E-score.

In the case of ATACTCGG, the binding signal turned out to be 0.316 ± 0.01 E-score. CAATACGC: the binding signal stood at 0.198 ± 0.00389 E-score. The figure for CGATCCGC is 0.418 ± 0.0398 E-score. With AAGATCAA the figure was 0.201 ± 0.0668 E-score; with GTACACCA, 0.233 ± 0.039 E-score. With CCGATCGC the figure was 0.212 ± 0.0392 E-score; with CAAGGATC, 0.351 ± 0.0137 E-score. Take CCGATATC: the binding signal is 0.457 ± 0.0156 E-score. As to TACCCCAA, the binding signal turned out to be 0.174 ± 0.0539 E-score. On to GCCCCTCC, for which the binding signal turned out to be 0.158 ± 0.185 E-score. With ATAATACG, the binding signal came to 0.385 ± 0.0407 E-score.

On to CATACGGA, for which the binding signal came out at 0.178 ± 0.0693 E-score. With GTGATACA the figure was 0.444 ± 0.0156 E-score; with TATATACA, 0.284 ± 0.0122 E-score; with CTCGTATA, 0.161 ± 0.055 E-score. The figure for ATACGCTG is 0.268 ± 0.0386 E-score.

On to ATCAGCCC, for which the binding signal worked out at 0.308 ± 0.0315 E-score. Regarding ATCACTTC, the binding signal amounted to 0.3 ± 0.0422 E-score. With CGGATCCC the figure was 0.399 ± 0.0592 E-score; with TATACCAA, 0.347 ± 0.016 E-score; with CGATCTCC, 0.31 ± 0.00569 E-score.

For the sequence GATCATAC, the binding signal came to 0.3778 ± 0.00307 E-score. With AGGGGGTG the figure was 0.186 ± 0.0209 E-score; with AACAGTAT, 0.196 ± 0.107 E-score.

GAGTGAGA: the binding signal was found to be 0.234 ± 0.0134 E-score. The figure for ACACGATG is 0.156 ± 0.0256 E-score; for CGGATACA it is 0.446 ± 0.0132 E-score. On to ATTATGTG, for which the binding signal was determined as 0.171 ± 0.0412 E-score. With GGATACCC, the binding signal came out at 0.484 ± 0.00911 E-score. For AGATCTCG, the binding signal turned out to be 0.214 ± 0.0497 E-score.

Turning to ATATCGGA, the binding signal amounted to 0.427 ± 0.0311 E-score. With ACGCATAT the figure was 0.233 ± 0.00465 E-score; with ATCGATCA, 0.17 ± 0.0323 E-score; with GGTGTCAA, 0.45408 ± 0.000177 E-score. Consider ATACCTTC, for which the binding signal is 0.323 ± 0.0961 E-score. With CCCGGATA the figure was 0.424 ± 0.0139 E-score; with ACCGCGCG, 0.175 ± 0.0242 E-score; with AGACGGAT, 0.402 ± 0.0158 E-score. Regarding ATATTAAC, the binding signal came out at 0.156 ± 0.0934 E-score. The figure for ATCATGCC is 0.244 ± 0.0171 E-score; for CGAGTACC it is 0.185 ± 0.0226 E-score. In the case of ATACCATA, the binding signal is 0.3938 ± 0.0037 E-score.

In the case of ATCCGCGA, the binding signal is 0.259 ± 0.011 E-score. In the case of ACATATAG, the binding signal was found to be 0.162 ± 0.052 E-score. With ACCCGGCT the figure was 0.22 ± 0.0443 E-score. With CTGGTATA the figure was 0.255 ± 0.0119 E-score. With GAGTATTA the figure was 0.261 ± 0.103 E-score; with GCGGATTA, 0.318 ± 0.0316 E-score. For the sequence GGATCGGA, the binding signal was found to be 0.38 ± 0.0357 E-score.

Consider ATATCCAA, for which the binding signal turned out to be 0.358 ± 0.01 E-score. The figure for TACACCGA is 0.361 ± 0.0113 E-score; for AGATCCCT it is 0.292 ± 0.00813 E-score; for ACATATCG it is 0.389 ± 0.0479 E-score.

For the sequence ATCGATTC, the binding signal was 0.2 ± 0.0315 E-score. With CCGCGATC the figure was 0.354 ± 0.0349 E-score; with CGAGACGA, 0.156 ± 0.029 E-score.

On to CCATGAGA, for which the binding signal was found to be 0.242 ± 0.0275 E-score.

Turning to GCTGAGAC, the binding signal came to 0.214 ± 0.0303 E-score. With TATACGGA the figure was 0.28 ± 0.0266 E-score; with ACAGGTAT, 0.312 ± 0.0224 E-score; with GATCCCGC, 0.375 ± 0.0422 E-score. The figure for ACTGGGAT is 0.239 ± 0.0081 E-score; for CCGGGAGA it is 0.177 ± 0.081 E-score. With AGTATGAT, the binding signal turned out to be 0.2824 ± 0.000431 E-score.
